This passage reports Percent Effect results from ChEMBL document CHEMBL3988442, “University of Dundee, Small-Polar-MMV Screening Library” (2021).

The structures appear in SMILES notation.

Sequence of Chromo domain-containing protein 1 (Saccharomyces cerevisiae (strain ATCC 204508 / S288c) (Baker's yeast)) (P32657 whole entry, the tested form may be a part): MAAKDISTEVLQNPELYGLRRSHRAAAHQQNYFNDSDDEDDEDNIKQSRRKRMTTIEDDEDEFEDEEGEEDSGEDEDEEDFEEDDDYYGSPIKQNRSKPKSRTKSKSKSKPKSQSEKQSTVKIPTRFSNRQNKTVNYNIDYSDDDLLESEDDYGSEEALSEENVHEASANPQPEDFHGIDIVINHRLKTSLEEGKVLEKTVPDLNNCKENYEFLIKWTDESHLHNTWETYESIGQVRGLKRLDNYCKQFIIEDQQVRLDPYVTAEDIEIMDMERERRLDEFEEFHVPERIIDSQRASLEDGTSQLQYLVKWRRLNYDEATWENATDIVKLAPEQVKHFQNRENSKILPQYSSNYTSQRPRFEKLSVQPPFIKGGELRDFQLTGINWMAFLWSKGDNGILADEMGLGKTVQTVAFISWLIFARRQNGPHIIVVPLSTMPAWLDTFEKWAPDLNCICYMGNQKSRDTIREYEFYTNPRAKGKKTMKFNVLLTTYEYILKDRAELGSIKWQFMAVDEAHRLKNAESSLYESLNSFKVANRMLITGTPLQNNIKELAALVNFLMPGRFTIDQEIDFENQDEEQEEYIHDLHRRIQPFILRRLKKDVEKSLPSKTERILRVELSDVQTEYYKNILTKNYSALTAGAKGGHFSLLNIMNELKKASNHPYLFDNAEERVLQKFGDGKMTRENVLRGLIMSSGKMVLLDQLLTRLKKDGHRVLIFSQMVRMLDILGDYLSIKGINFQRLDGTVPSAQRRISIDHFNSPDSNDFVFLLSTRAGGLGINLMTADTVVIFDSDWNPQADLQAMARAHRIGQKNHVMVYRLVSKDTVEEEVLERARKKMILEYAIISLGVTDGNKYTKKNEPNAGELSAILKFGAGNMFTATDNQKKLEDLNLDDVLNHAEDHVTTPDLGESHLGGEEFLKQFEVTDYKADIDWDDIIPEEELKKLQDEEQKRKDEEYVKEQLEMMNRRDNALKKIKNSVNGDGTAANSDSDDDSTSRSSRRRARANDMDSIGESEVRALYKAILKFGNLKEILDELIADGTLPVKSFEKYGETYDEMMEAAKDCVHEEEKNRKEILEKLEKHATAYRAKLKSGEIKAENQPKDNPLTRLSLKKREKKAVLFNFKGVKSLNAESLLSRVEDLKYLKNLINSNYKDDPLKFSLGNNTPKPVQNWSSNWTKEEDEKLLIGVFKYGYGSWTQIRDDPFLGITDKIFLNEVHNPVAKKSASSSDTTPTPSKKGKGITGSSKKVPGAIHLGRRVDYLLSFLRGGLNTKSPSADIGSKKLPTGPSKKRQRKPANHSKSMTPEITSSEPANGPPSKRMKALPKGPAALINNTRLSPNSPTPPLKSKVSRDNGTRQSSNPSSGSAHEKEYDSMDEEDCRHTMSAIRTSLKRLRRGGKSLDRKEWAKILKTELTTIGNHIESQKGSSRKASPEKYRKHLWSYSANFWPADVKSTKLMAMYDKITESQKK

The first assay addresses T1, Tyrosyl-tRNA synthetase, putative (Trypanosoma cruzi (strain CL Brener)) (UniProt Q4DSP6).
T1 sequence (whole entry): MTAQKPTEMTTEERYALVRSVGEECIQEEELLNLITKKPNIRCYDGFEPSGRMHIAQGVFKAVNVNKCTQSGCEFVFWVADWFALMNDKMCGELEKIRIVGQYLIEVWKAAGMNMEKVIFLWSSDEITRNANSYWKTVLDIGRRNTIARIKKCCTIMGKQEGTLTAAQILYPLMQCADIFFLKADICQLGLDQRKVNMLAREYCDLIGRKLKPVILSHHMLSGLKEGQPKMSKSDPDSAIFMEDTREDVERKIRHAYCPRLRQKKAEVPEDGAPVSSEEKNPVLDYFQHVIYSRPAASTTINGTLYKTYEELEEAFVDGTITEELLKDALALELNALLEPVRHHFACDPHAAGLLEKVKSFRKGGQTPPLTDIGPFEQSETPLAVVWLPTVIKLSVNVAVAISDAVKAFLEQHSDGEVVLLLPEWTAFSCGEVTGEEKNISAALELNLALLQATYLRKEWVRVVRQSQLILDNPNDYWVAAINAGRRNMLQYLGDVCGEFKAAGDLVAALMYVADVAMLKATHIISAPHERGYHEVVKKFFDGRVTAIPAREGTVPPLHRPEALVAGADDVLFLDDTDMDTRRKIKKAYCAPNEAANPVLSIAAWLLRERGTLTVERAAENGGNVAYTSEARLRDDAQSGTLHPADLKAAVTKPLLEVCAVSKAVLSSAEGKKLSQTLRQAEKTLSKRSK
The assay is described as follows: Trypanosoma cruzi tyrosyl tRNA synthetase (TcYRS) _High Tyrosine SOP. The assay is classed as functional. Also noted: scale not given: in the data most compounds retested in dose-response had high values. Particulars: 30 µM.
As to `CC(C)C(NC(=O)NCC1(CO)CC1)c1nnc2n1CCC2` (configuration not stated), the Percent Effect turned out to be 7.92%.

For the molecule `COc1ccccc1CN(C)c1nccc(-c2cn(C)nc2C)n1`, the Percent Effect was determined as 6.01%.

As for `COc1ccc(CNC(=O)Nc2cccnc2N2CCCC2)cc1O`, the Percent Effect was 2.46%.

For `Cn1ncc2c1CN(Cc1cccnc1)CC2COCC1CC1` (configuration not stated), the Percent Effect was found to be 4.17%.

In the case of `COc1ccc(OC)c(CNCCc2cc(F)cc3c2OCOC3)c1`, the Percent Effect turned out to be 2.1%.

Regarding `CS(=O)(=O)NCCCN1CCCC1c1ccccc1` (configuration not stated), the Percent Effect was determined as 7.39%.

Consider `CN1CCOC(CNCc2cccc(OCC(F)(F)F)c2)C1` (configuration not stated), for which the Percent Effect was 4.43%.

With `Cc1cnn(CCNCc2csc(-c3cccs3)n2)c1`, the Percent Effect was -3.43%.

Regarding `CCn1cnnc1CNC(=O)NC(C)c1cccs1` (configuration not stated), the Percent Effect was found to be 4.85%.

For `CC(C)Nc1nc(N2CCOCC2)nc2c1CN(CC(=O)N(C)C)CC2`, the Percent Effect was -1.06%.

As for `O=C(NCCCO)C1CC(=O)N(c2n[nH]c3cccc(F)c23)C1` (configuration not stated), the Percent Effect worked out at 5.29%.

In the case of `Cn1cc(CN2C[C@@H]3COC[C@@H](C(=O)N4CCCCO4)[C@@H]3C2)cn1`, the Percent Effect is 7.45%.

Regarding `O=C1CC(c2ccccc2)c2snc(C(=O)O)c2N1` (configuration not stated), the Percent Effect was 3.17%.

For the molecule `CCc1nc(C(=O)N2CCCC2)nn1-c1ccccc1Cl`, the Percent Effect was 7.39%.

As to `Cc1ccc(Nc2nccc(C3CN(CC(N)=O)C3)n2)nc1`, the Percent Effect was determined as 8.6%.

For the molecule `O=C(NCCCn1cccn1)N1CCCC1c1ccncc1` (configuration not stated), the Percent Effect was 0.546%.

As to `CCC1CN(CC(=O)Nc2sccc2C#N)CCO1` (configuration not stated), the Percent Effect amounted to 4.41%.

Turning to `CCc1n[nH]c(C2CN(C(=O)c3cnc[nH]3)CCO2)n1` (configuration not stated), the Percent Effect came out at 2.86%.

Consider `O=C(NCC1CCCO1)c1c(-n2cnnn2)sc2c1CCC2` (configuration not stated), for which the Percent Effect amounted to 3.19%.

The target in another assay is T1, Tyrosyl-tRNA synthetase, putative (Trypanosoma cruzi (strain CL Brener)). The assay is described as follows: Trypanosoma cruzi tyrosyl tRNA synthetase (TcYRS) SOP. Particulars: 30 µM. The format is functional. The arrangement: scale not given: direction of the effect not stated beside the values.
With `CCn1nc(C)c(CNC(=O)c2cn(CC3CCCO3)nn2)c1C` (configuration not stated), the Percent Effect worked out at 11.1%.

`CN1CCCc2cc(CNC(=O)c3ccc(NC4CC4)nc3)ccc21`: the Percent Effect stood at 10.1%.

In the case of `Cc1ccc(CNC2CCCc3c2cnn3C)s1` (configuration not stated), the Percent Effect stood at 21.2%.

Turning to `Cc1nc(CN2CCN(CC(=O)Nc3c(C)cccc3C)CC2)no1`, the Percent Effect was 18.8%.

On to `CC(=O)N1CCC(C(=O)c2cc(C)cnc2N)CC1`, for which the Percent Effect was found to be 11.5%.

In the case of `CC(=O)N1C[C@H](NC(=O)c2cscn2)[C@@H]2OCCC[C@@H]21`, the Percent Effect came to 10.3%.

Regarding `NC(=O)COc1ccc(CNCc2ccc(F)cc2F)cc1`, the Percent Effect worked out at 12.8%.

Take `CCCNC(=O)CN1CCN(Cc2csc(C(C)(C)C)n2)CC1`: the Percent Effect is -3.8%.

Consider `CCN1CC2(CCNCC2)COc2ccccc2S1(=O)=O`, for which the Percent Effect worked out at 5.13%.

Consider `Cc1ccccc1CSc1nc(N)cc(N2CC[C@@H](O)C2)n1`, for which the Percent Effect was 30.9%.

Take `O=C1CC2(CCN(CCO)CC2)CN1Cc1cc(F)cc(F)c1`: the Percent Effect was 10.3%.

Regarding `O=C(c1csc(-c2cccs2)n1)N1CCCC1Cn1cccn1` (configuration not stated), the Percent Effect is 6.17%.

`CS(=O)(=O)N1CCC(Oc2ccc(C(=O)N3CCSCC3)cc2Cl)CC1`: the Percent Effect was determined as 7.69%.

In the case of `CCc1nnc2n1CCN(Cc1csc(-c3cnn(C)c3)n1)C2`, the Percent Effect is 0%.

Consider `CN(C)C(=O)CNC(=O)c1ccc(Cl)cc1F`, for which the Percent Effect is -28.6%.

Consider `Fc1ccc(-c2cnc(CN3CCCC3Cn3cccn3)o2)cc1` (configuration not stated), for which the Percent Effect amounted to 13.9%.

Consider `Cc1cccnc1NCCNC(=O)[C@H]1CNC[C@@H](C(=O)N2CCCC2)C1`, for which the Percent Effect is 13.6%.

In the case of `Cc1cnc(NC(=O)c2ccc(-n3ncc(C#N)c3N)cc2)s1`, the Percent Effect was found to be 24.1%.

For the molecule `NCc1cnn(-c2ccccc2C(=O)NCCCn2ccnc2)c1`, the Percent Effect came out at 11.7%.

With `CN(Cc1cnn(C)c1)C(=O)NC1CCN(Cc2ccccn2)CC1`, the Percent Effect was 7.32%.

On to `CC(C)C(NC(=O)NCC1(CO)CC1)c1nnc2n1CCC2` (configuration not stated), for which the Percent Effect stood at 11%.

For the molecule `COc1ccccc1CN(C)c1nccc(-c2cn(C)nc2C)n1`, the Percent Effect is 16.1%.

`COc1ccc(CNC(=O)Nc2cccnc2N2CCCC2)cc1O`: the Percent Effect was determined as 16.1%.

Turning to `Cn1ncc2c1CN(Cc1cccnc1)CC2COCC1CC1` (configuration not stated), the Percent Effect was 8.64%.

On to `COc1ccc(OC)c(CNCCc2cc(F)cc3c2OCOC3)c1`, for which the Percent Effect stood at 2.56%.

On to `CS(=O)(=O)NCCCN1CCCC1c1ccccc1` (configuration not stated), for which the Percent Effect is 13.9%.

As to `CN1CCOC(CNCc2cccc(OCC(F)(F)F)c2)C1` (configuration not stated), the Percent Effect stood at 1.27%.

Consider `Cc1cnn(CCNCc2csc(-c3cccs3)n2)c1`, for which the Percent Effect was determined as 0%.

On to `CCn1cnnc1CNC(=O)NC(C)c1cccs1` (configuration not stated), for which the Percent Effect worked out at 21.9%.

Take `CC(C)Nc1nc(N2CCOCC2)nc2c1CN(CC(=O)N(C)C)CC2`: the Percent Effect is -3.85%.

Consider `O=C(NCCCO)C1CC(=O)N(c2n[nH]c3cccc(F)c23)C1` (configuration not stated), for which the Percent Effect is 15.4%.

Regarding `Cn1cc(CN2C[C@@H]3COC[C@@H](C(=O)N4CCCCO4)[C@@H]3C2)cn1`, the Percent Effect was 8.97%.

In the case of `O=C1CC(c2ccccc2)c2snc(C(=O)O)c2N1` (configuration not stated), the Percent Effect is 7.69%.

Take `CCc1nc(C(=O)N2CCCC2)nn1-c1ccccc1Cl`: the Percent Effect was 18.5%.

For `Cc1ccc(Nc2nccc(C3CN(CC(N)=O)C3)n2)nc1`, the Percent Effect turned out to be 24.7%.

Take `O=C(NCCCn1cccn1)N1CCCC1c1ccncc1` (configuration not stated): the Percent Effect was found to be 1.24%.

For `CCC1CN(CC(=O)Nc2sccc2C#N)CCO1` (configuration not stated), the Percent Effect is 9.76%.

Consider `CCc1n[nH]c(C2CN(C(=O)c3cnc[nH]3)CCO2)n1` (configuration not stated), for which the Percent Effect was -11.8%.

`O=C(NCC1CCCO1)c1c(-n2cnnn2)sc2c1CCC2` (configuration not stated): the Percent Effect came to 7.79%.

A further assay concerns the target Chromo domain-containing protein 1 (Saccharomyces cerevisiae (strain ATCC 204508 / S288c) (Baker's yeast)) (UniProt P32657). The assay is described as follows: ScCHD-1 Enzyme Inhibition Assay. The format is functional. The arrangement: scale not given: in the data most compounds retested in dose-response had high values. Particulars: 30 µM.
`CCn1nc(C)c(CNC(=O)c2cn(CC3CCCO3)nn2)c1C` (configuration not stated): the Percent Effect was -0.117%.

With `CN1CCCc2cc(CNC(=O)c3ccc(NC4CC4)nc3)ccc21`, the Percent Effect was -6.23%.

`Cc1ccc(CNC2CCCc3c2cnn3C)s1` (configuration not stated): the Percent Effect is -7.9%.

In the case of `Cc1nc(CN2CCN(CC(=O)Nc3c(C)cccc3C)CC2)no1`, the Percent Effect is -17.5%.

As for `CC(=O)N1CCC(C(=O)c2cc(C)cnc2N)CC1`, the Percent Effect is -4.18%.

For the molecule `CC(=O)N1C[C@H](NC(=O)c2cscn2)[C@@H]2OCCC[C@@H]21`, the Percent Effect was -0.517%.

As to `NC(=O)COc1ccc(CNCc2ccc(F)cc2F)cc1`, the Percent Effect is -5.67%.

Regarding `CCCNC(=O)CN1CCN(Cc2csc(C(C)(C)C)n2)CC1`, the Percent Effect was -1.83%.

Take `CCN1CC2(CCNCC2)COc2ccccc2S1(=O)=O`: the Percent Effect is -8.01%.

With `Cc1ccccc1CSc1nc(N)cc(N2CC[C@@H](O)C2)n1`, the Percent Effect is -7.45%.

`O=C1CC2(CCN(CCO)CC2)CN1Cc1cc(F)cc(F)c1`: the Percent Effect is -9.52%.

For `O=C(c1csc(-c2cccs2)n1)N1CCCC1Cn1cccn1` (configuration not stated), the Percent Effect was 0.105%.

As to `CS(=O)(=O)N1CCC(Oc2ccc(C(=O)N3CCSCC3)cc2Cl)CC1`, the Percent Effect was -2.42%.

As for `CCc1nnc2n1CCN(Cc1csc(-c3cnn(C)c3)n1)C2`, the Percent Effect was 0.402%.

In the case of `CN(C)C(=O)CNC(=O)c1ccc(Cl)cc1F`, the Percent Effect was -15.3%.

Consider `Fc1ccc(-c2cnc(CN3CCCC3Cn3cccn3)o2)cc1` (configuration not stated), for which the Percent Effect was -1.62%.

Take `Cc1cccnc1NCCNC(=O)[C@H]1CNC[C@@H](C(=O)N2CCCC2)C1`: the Percent Effect is -4.52%.

Regarding `Cc1cnc(NC(=O)c2ccc(-n3ncc(C#N)c3N)cc2)s1`, the Percent Effect was -2.52%.

With `NCc1cnn(-c2ccccc2C(=O)NCCCn2ccnc2)c1`, the Percent Effect is -2.44%.

Take `CN(Cc1cnn(C)c1)C(=O)NC1CCN(Cc2ccccn2)CC1`: the Percent Effect is -3.83%.

`CC(C)C(NC(=O)NCC1(CO)CC1)c1nnc2n1CCC2` (configuration not stated): the Percent Effect was -9.98%.

`COc1ccccc1CN(C)c1nccc(-c2cn(C)nc2C)n1`: the Percent Effect was -5.41%.

Consider `COc1ccc(CNC(=O)Nc2cccnc2N2CCCC2)cc1O`, for which the Percent Effect was -7.7%.

Take `Cn1ncc2c1CN(Cc1cccnc1)CC2COCC1CC1` (configuration not stated): the Percent Effect is -7.87%.

With `COc1ccc(OC)c(CNCCc2cc(F)cc3c2OCOC3)c1`, the Percent Effect was -2.06%.

For `CS(=O)(=O)NCCCN1CCCC1c1ccccc1` (configuration not stated), the Percent Effect was -5.84%.

As to `CN1CCOC(CNCc2cccc(OCC(F)(F)F)c2)C1` (configuration not stated), the Percent Effect was -2.57%.

As for `Cc1cnn(CCNCc2csc(-c3cccs3)n2)c1`, the Percent Effect is 6.81%.

In the case of `CCn1cnnc1CNC(=O)NC(C)c1cccs1` (configuration not stated), the Percent Effect was -8.5%.

As for `CC(C)Nc1nc(N2CCOCC2)nc2c1CN(CC(=O)N(C)C)CC2`, the Percent Effect is -5.05%.

Take `O=C(NCCCO)C1CC(=O)N(c2n[nH]c3cccc(F)c23)C1` (configuration not stated): the Percent Effect is -14.8%.

Consider `Cn1cc(CN2C[C@@H]3COC[C@@H](C(=O)N4CCCCO4)[C@@H]3C2)cn1`, for which the Percent Effect was 1.85%.

In the case of `O=C1CC(c2ccccc2)c2snc(C(=O)O)c2N1` (configuration not stated), the Percent Effect is -12%.

For `CCc1nc(C(=O)N2CCCC2)nn1-c1ccccc1Cl`, the Percent Effect was -7.11%.

On to `Cc1ccc(Nc2nccc(C3CN(CC(N)=O)C3)n2)nc1`, for which the Percent Effect is -14.1%.

Take `O=C(NCCCn1cccn1)N1CCCC1c1ccncc1` (configuration not stated): the Percent Effect was -6.79%.

For `CCC1CN(CC(=O)Nc2sccc2C#N)CCO1` (configuration not stated), the Percent Effect is -9.42%.

Take `CCc1n[nH]c(C2CN(C(=O)c3cnc[nH]3)CCO2)n1` (configuration not stated): the Percent Effect was -9.8%.

On to `O=C(NCC1CCCO1)c1c(-n2cnnn2)sc2c1CCC2` (configuration not stated), for which the Percent Effect was -4.34%.
